Tested on: FLT4
Settings: concentration: 1 μM, replicates: in singlicate; n = 1
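Further: KINOMEscan kinase panel screen.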

Point of comparison: `Cn1cc(-c2ccc3c(c2)CCN3C(=O)Cc2cccc(F)c2)c2c(N)ncnc21` [GSK2603358], “%Inh” value 6%. Against it:
- Nc1ncc(-c2cccnc2)c2scc(-c3ccc4c(c3)CCN4C(=O)Cc3ccccc3)c12 [GSK683281] — higher, 35%
- c1ccc(Oc2ccc(Nc3ccnc4cc(-c5ccc(CNCCN6CCOCC6)o5)ccc34)cc2)nc1 [GW567145] — lower, 0%
- Cl.Cl.NCC(NCc1ccc(-c2ccnc3[nH]ccc23)s1)c1ccccc1 (stereo not drawn) [GSK1321565] — lower, 5%
- CCn1c(-c2nonc2N)nc2c(C#CC(C)(C)O)nc(OC[C@H](N)c3ccccc3)cc21 [GSK943949] — higher, 20%
- O=C(Nc1cccc(-c2nn3ncccc3c2-c2ccnc(Nc3ccccc3)n2)c1)c1c(F)cccc1F [GSK198271] — higher, 77%
- CCS(=O)(=O)c1ccc(OC)c(Nc2nccc(-c3c(-c4cccc(NC(=O)c5c(F)cccc5F)c4)nn4ncccc34)n2)c1 [GSK326180] — higher, 29%
- C[C@@H](Oc1cc(-n2cnc3cc(-c4ccnc(NCCS(C)(=O)=O)c4)ccc32)sc1C(N)=O)c1ccccc1Cl [GSK907232] — higher, 96.6%
- Oc1cc(Nc2ccnc3cc(I)ccc23)ccc1F [GW552771] — higher, 45%
- Nc1ncc(-c2ccc3nccc(-c4ccncc4)c3c2)cc1S(=O)(=O)N1CCOCC1 [GSK1627798] — lower, 0%
- Cl.Cl.NCC(C(=O)Nc1cc(Br)c(-c2ccnc3[nH]ccc23)s1)c1ccccc1 (stereo not drawn) [GSK1269851] — lower, 0%
- COc1ccc(Nc2nccc(N3CCC(NC(=O)Nc4cccc(OC)c4)C3)n2)cc1 (stereo not drawn) [GSK1379742] — lower, 0%
- Cc1cccc(NC(=O)Nc2ccc(Oc3ncnc4ccn(C)c34)cc2)c1 — higher, 73%
- O=C(Nc1ccccc1F)NC1CCN(c2ccnc(Nc3ccc(F)cc3)n2)CC1 [GSK1379800] — lower, 0%
- COc1cccc(C2=C(Nc3ccc(Cl)c(C(=O)O)c3)C(=O)NC2=O)c1 [SB-390769] — higher, 47%
- O=c1[nH]cc(-c2ccc(N3CCOCC3)cc2)c2sc(-c3cn[nH]c3)cc12 [GSK2276055] — lower, 0%
- COc1ccc(Nc2nccc(NCCNC(=O)c3cc4ccccc4s3)n2)cc1 [GSK1379896] — higher, 10%
- O=C(Nc1cccc(-c2nn3ccccc3c2-c2ccnc(Nc3cccc(C(F)(F)F)c3)n2)c1)c1c(F)cccc1F [GSK292658] — higher, 36%
- COc1cccc(-c2ccc3c(NC(=O)C4CC4)n[nH]c3n2)c1 [SB-710903] — lower, 1%
- Cc1cccc(Nc2nc(N[C@H]3CCNC3)ncc2C(N)=O)c1.Cl [GSK2197149] — higher, 9%
- Fc1ccc(-c2ncn(C3CCNCC3)c2-c2ccnc(Oc3ccc(-c4ccccc4)cc3)n2)cc1 [SB-245391] — lower, 5%
- O=C(NC1CCN(c2ccnc(Nc3ccc(F)cc3)n2)C1)c1cc2ccccc2s1 (stereo not drawn) [GSK1379716] — lower, 3%
- COc1cccc(C(=O)Nc2cccc(Oc3ccc4nc(NC(=O)C5CC5)cn4n3)c2)c1 — higher, 100%
- Cl.NC(=O)c1cccc(Nc2nccc(Nc3ccc(Oc4c(Cl)cccc4Cl)c(Cl)c3)n2)c1 [GW659009] — lower, 0%
- O=C(Nc1n[nH]c2cc(-c3ccoc3)ccc12)C1CC1 [SB-738481] — lower, 0%
- Cl.c1ccc(-c2ccc3c(Nc4ccc5[nH]ccc5c4)ccnc3c2)nc1 [GW440138] — higher, 92.9%
- COc1ccc(-c2coc3ccc(-c4nnc(SCc5ccc(OC)c(C(F)(F)F)c5)o4)cc23)cc1 — higher, 13%
- COc1cc2c(cc1OCCN1CCNCC1)ncc1c3ccc(C#N)cc3[nH]c21 — lower, 0%
- CN(c1ccc(NC(=O)Nc2cc(C(F)(F)F)ccc2F)cc1)c1ccnc(Nc2ccc(S(N)(=O)=O)cc2)n1 [GW809893] — higher, 99.8%
- CN(C)Cc1ccc(-c2ccc3c(Nc4ccc(Oc5ccccn5)cc4)ccnc3c2)o1 [GW567148] — higher, 21%
- c1ccc(-c2n[nH]cc2Nc2ccnc3ccccc23)nc1 [GW694077] — higher, 11%
- COc1ccc(CNC(=O)NC2CCN(c3ccnc(Nc4ccc(F)cc4)n3)CC2)cc1 [GSK1379788] — lower, 0%
- COc1cc(Nc2nccc(-c3c(-c4cccc(NC(=O)c5c(F)cccc5F)c4)nn4ncccc34)n2)cc(OC)c1OC [GSK327238] — higher, 99.8%

Reference: publication PMC5540273 (PLoS ONE, 2017)
